{
  "source": "ChEMBL document CHEMBL1961873",
  "about": "“Compounds: GSK PKIS; Assays: Nanosyn kinase panel” (2012);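 further: reported figure is an averaged inhibition value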",
  "data": [
    {"target": "Mitogen-activated protein kinase kinase kinase kinase 4 (Homo sapiens) (UniProt O95819)", "sequence (O95819 2-1239 limits assumed)": "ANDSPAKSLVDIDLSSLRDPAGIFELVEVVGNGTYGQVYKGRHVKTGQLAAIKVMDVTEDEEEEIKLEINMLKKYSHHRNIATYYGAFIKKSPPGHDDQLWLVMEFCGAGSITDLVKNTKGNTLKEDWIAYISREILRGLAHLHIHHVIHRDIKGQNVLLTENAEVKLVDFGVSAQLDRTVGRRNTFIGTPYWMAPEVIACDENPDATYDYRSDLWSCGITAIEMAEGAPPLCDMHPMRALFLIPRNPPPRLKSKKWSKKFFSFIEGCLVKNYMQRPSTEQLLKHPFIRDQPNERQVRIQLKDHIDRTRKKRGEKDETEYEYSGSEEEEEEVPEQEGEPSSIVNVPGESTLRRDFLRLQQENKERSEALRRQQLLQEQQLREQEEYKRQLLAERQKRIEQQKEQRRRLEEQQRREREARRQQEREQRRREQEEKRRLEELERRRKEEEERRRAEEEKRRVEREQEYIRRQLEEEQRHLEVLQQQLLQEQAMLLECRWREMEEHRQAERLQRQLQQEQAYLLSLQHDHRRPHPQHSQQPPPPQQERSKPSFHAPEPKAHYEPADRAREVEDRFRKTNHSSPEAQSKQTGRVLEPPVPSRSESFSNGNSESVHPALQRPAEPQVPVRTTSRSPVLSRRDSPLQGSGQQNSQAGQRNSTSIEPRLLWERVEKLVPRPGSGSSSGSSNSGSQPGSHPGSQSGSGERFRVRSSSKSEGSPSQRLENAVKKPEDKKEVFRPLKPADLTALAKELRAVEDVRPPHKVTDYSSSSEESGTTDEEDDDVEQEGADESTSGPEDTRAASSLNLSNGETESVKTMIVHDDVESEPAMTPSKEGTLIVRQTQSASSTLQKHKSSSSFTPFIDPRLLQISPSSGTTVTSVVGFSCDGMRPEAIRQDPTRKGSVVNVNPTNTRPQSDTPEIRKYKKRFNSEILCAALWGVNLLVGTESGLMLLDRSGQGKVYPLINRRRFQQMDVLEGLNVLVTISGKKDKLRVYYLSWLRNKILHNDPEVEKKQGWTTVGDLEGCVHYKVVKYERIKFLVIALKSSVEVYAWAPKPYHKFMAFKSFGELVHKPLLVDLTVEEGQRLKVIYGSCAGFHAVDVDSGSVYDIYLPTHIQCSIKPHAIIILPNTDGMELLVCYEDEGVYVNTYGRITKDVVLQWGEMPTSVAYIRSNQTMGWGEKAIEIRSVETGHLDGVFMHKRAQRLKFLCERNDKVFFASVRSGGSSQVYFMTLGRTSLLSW", "conditions": "at 1 µM", "units": {"inhibition": "%"}, "values": [
      {"smiles": "COc1cccc(/C=N/Nc2ncnc3c2cnn3-c2cccc(OC)c2)c1", "inhibition": 10.8},
      {"smiles": "COc1ccc2ncn(-c3cc(O[C@H](C)c4ccccc4Cl)c(C(N)=O)s3)c2c1", "inhibition": 5.82},
      {"smiles": "O=C(Nc1n[nH]c2cc(-c3cc(F)ccc3F)ccc12)C1CC1", "inhibition": 58.7},
      {"smiles": "COc1ccc(-c2ccc3c(NC(=O)C4CC4)n[nH]c3n2)cc1", "inhibition": 33},
      {"smiles": "Clc1ccc(CNc2nccc(-c3cnn4ncccc34)n2)cc1", "inhibition": 16.3},
      {"smiles": "CN(C)CCOc1ccc(-c2cc(-c3ccc4c(c3)CCC4=NO)c(-c3ccncc3)o2)cc1", "inhibition": 17.3},
      {"smiles": "COc1cc(N2CCN(C(C)C)CC2)ccc1Nc1nc(Nc2ccc(F)cc2C(=O)NC[C@@H](O)CO)c2cc[nH]c2n1", "inhibition": 13.6},
      {"smiles": "Cc1ccc(C(=O)NC(C)C)cc1-c1ccc(C(=O)NCC2CC2)cc1", "inhibition": 1.81},
      {"smiles": "O=C(Nc1ccc(Oc2ccc3[nH]c(NC(=O)c4ccccc4)nc3c2)cc1)Nc1cc(C(F)(F)F)ccc1F", "inhibition": 5.89},
      {"smiles": "Cc1ccc(C(=O)NC2CCC2)cc1-c1ccc(C(=O)NCC2CC2)cc1", "inhibition": 3.8},
      {"smiles": "O=C1Nc2ccc(I)cc2C1=Cc1cc(Br)c(O)c(Br)c1", "inhibition": 83.7},
      {"smiles": "COc1cc(C)c(N(C)C(=O)CN(C)C)cc1Nc1nc(Nc2cccc(F)c2C(N)=O)c2cc[nH]c2n1", "inhibition": 4.77},
      {"smiles": "NS(=O)(=O)c1ccc(N/N=C2\\C(=O)Nc3ccc(-c4cnco4)cc32)cc1", "inhibition": 77.6},
      {"smiles": "CS(=O)(=O)CCNCc1ccc(-c2ccc3ncnc(Nc4ccc(OCc5ccccc5)c(Br)c4)c3c2)o1", "inhibition": 6.29},
      {"smiles": "COc1cccc(-n2cnc3c(N/N=C/c4ccncc4)ncnc32)c1", "inhibition": 16.9},
      {"smiles": "Cc1ccc(NC(=O)c2ccoc2)cc1-c1ccc(C(=O)NCC2CC2)cc1", "inhibition": 1.38}
    ]}
  ]
}
